From PubChem
aSyn UTR inh = MLPCN primary screen, SNCA 5' untranslated region | 300,000 tested, 0.82% active | alpha-synuclein 5'UTR reporter, inhibitor activity | inhibition, % (tested at 7.5 µM); in the data active = inhibition above about 60%;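 note: H4 neuroglioblastoma cells stably carrying SNCA 5'UTR luciferase fusion; 0% = DMSO wells and 100% = positive control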
KLF5 inhibitor = KLF5 expression inhibitors, primary screen, DLD-1 cells, luminescence | DLD-1 KLF5 promoter-luciferase reporter | inhibition, % at 5 µM | 290,000 tested, 0.23% active | AID 1700, 2009;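 active = inhibition above a per-plate limit of that plate's mean compound inhibition plus 3 SD, cut at about 60% in these data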;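 note: 0% = DMSO wells and 100% = LY294002 at 200 µM; higher means less KLF5 promoter-driven luciferase light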
Mdm2 MdmX PPI = inhibitors of human Mdm2-MdmX association, primary screen, cell-based, luminescence, split luciferase, SaOS-2, uHTS | Protein Mdm4 (Homo sapiens) + E3 ubiquitin-protein ligase Mdm2 (Homo sapiens), … | SaOS-2 split-luciferase Mdm2/MdmX complementation | inhibition, % at 8 µM | 330,000 tested, 3% active | AID 485346, 2010;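 active = inhibition of at least 50% at 8 µM in the primary screen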
Jurkat NFkB inh = inhibitors of induced NF-kB luciferase reporter, primary screen, TCR NF-kB activation inhibitor project, cell-based, luminescence, uHTS; 330,000 tested, 0.53% active; Jurkat, PMA/ionomycin-induced NF-kB luciferase reporter; AID 435003, 2010; inhibition, % at 4 µM; in the data active = inhibition above about 50%
697 NFkB inh = inhibitors of PMA/ionomycin-induced NF-kB reporter, 697 cells, primary screen, B-cell NF-kB inhibitor project, cell-based, luminescence, uHTS. 697 B-cell NF-kB luciferase reporter, 16 h. inhibition, % at 4 µM. 330,000 tested, 0.33% active; in the data active = inhibition above about 35%
Gli-Sufu block = Gli-Sufu pathway antagonists, primary screen, luciferase luminescence, Sufu-KO-LIGHT cells, uHTS; 340,000 tested, 0.74% active; inhibition, % at 5 µM; Sufu-KO-LIGHT fibroblasts, Gli luciferase reporter luminescence; AID 588413, 2011;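 active = inhibition above about 55%, limit read from the data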;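 note: 0% = DMSO-treated cells and 100% = wells with medium but no cells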
Mdm2 MdmX conf = Mdm2-MdmX complex disruptors, retested hits, confirmation, luminescence, single concentration; shares compounds with Mdm2 MdmX PPI; Mdm2-MdmX binding, luminescent assay; inhibition, % at 8 µM; 10,000 tested, 55% active; AID 489028, 2010; in the data active = inhibition above about 40%
FLuc counter = full-length luciferase signal inhibition, confirmation, counter-screen for Mdm2/MdmX interaction inhibitor project, cell-based, single concentration, SaOS-2; shares compounds with Mdm2 MdmX PPI; SaOS-2 full-length luciferase counterscreen, luminescence; 6,200 tested, 77% active; inhibition, % at 8 µM;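 active = mean inhibition at 8 µM reaching about 37%, which flags the compound as non-specific, limit read from the data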;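 note: p53-null SaOS-2 cells with luciferase driven by a doxycycline-inducible promoter; compound on cells about two nights before reading with doxycycline added after day one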
* = called active by the depositor; ? = inconclusive; . = no result given. The list is not random: actives were taken first. Their share in the collection is about 4.1%.

SMILES	aSyn UTR inh	KLF5 inhibitor	Mdm2 MdmX PPI	Jurkat NFkB inh	697 NFkB inh	Gli-Sufu block	Mdm2 MdmX conf	FLuc counter
O=C(Nc1cccc(Cl)c1)N1CCN2C(=O)c3ccccc3C12c1ccccc1 (centres undefined)	-17	-15	22	7	21	1	.	.
Oc1cc(CNC2CCCCC2)c(O)cc1CNC1CCCCC1	.	.	.	.	.	-6	.	.
CCc1nc(N2CCN(C(=O)CCl)CC2)c2c3c(sc2n1)CC(C)CC3 (centres undefined)	6	-56	100*	14	20	11	11	.
Oc1c(C(Nc2cccc(C(F)(F)F)c2)c2ccncc2)ccc2cccnc12 (centres undefined)	82*	7	61*	8	-18	2	49*	21
COC(=O)N1C(=O)[C@@](Cc2ccccc2)(c2ccccc2)N1C(=O)OC	-8	5	61*	6	22	2	50*	57*
CC(NC(=O)CCn1ccc2cc(S(=O)(=O)N3CCCC3)ccc21)c1ccccc1 (centres undefined)	9	-33	15	-2	2	25	.	.
CCn1c(O)c(N=Nc2ccc3ccccc3n2)c2ccccc21	-143	-18	-125	-112	-102	-87	.	.
Cc1noc(C)c1NC(=O)Nc1cccc2c1O[C@H](CN(C)C(=O)Nc1ccc3c(c1)OCO3)[C@@H](C)CN([C@H](C)CO)C2=O	.	.	16	5	8	-2	.	.
COc1ccc(CCNC(=O)c2nnn(-c3ccc4c(c3)OCCO4)c2N)cc1OC	27	17	80*	31	-37	49	79*	38*
C/C(=N\NC(=O)c1c(Br)c(C)nn1C)c1ccc(NC(=O)C(C)Oc2ccc(Cl)cc2C)cc1 (centres undefined)	14	-18	62*	-14	4	9	9	.
CCn1c(=O)c(C(=O)Nc2ccccc2C)c(O)c2ccccc21	-81	-18	7	-19	-14	-13	.	.
CC(C)(C)C(=O)NC(=S)NNC(=O)c1sc2ccccc2c1Cl	89*	-5	74*	25	-92	43	52*	37*
CCOC(=O)c1nnc(-c2ccc(C)cc2)nc1Oc1ccccc1Cl	29	-17	51*	-11	-16	-9	-2	.
Clc1ccc(-c2cccs2)nn1	-14	12	-15	4	-22	28	.	.
Cc1cc(=O)n2c(n1)SCOC2	14	13	-14	-6	6	-3	.	.
Cc1ccc(NC(=O)Nc2cc(C(F)(F)F)c[nH]c2=O)cc1	35	-11	58*	-1	23	-14	45*	72*
CC(=O)Nc1ccc(NC(=O)c2ccc(NC(=O)c3ccccc3)cc2)cc1	-10	-10	62*	-2	20	22	17	.
Cc1ccc2c(C)nc(Nc3nc(CSc4nnnn4-c4ccccc4)cc(=O)[nH]3)nc2c1	41	-29	89*	5	11	15	61*	63*
CC(=O)c1ccc(N2CCN(C(=O)c3noc4c3CSc3ccccc3-4)CC2)cc1	-2	-31	51*	7	-22	7	-12	.
Cc1ccc(/C(=N\O)c2oc3c(C)c4oc(=O)cc(C)c4cc3c2C)cc1	-1	-58	74*	-8	-38	5	30	.
COc1cc(-c2cc(C(=O)Nc3c(Cl)cc(Cl)cc3Cl)c3ccccc3n2)cc(OC)c1OC	9	-31	5	4	3	19	.	.
COc1ccc2[nH]c(=O)c(CN(c3ccccc3)S(=O)(=O)c3ccccc3)cc2c1	-7	-21	24	6	3	5	.	.
CCOC(=O)c1c(C)oc2c1c(C(c1cccnc1)N1CCOCC1)c(O)c1ccccc12 (centres undefined)	-245	-38	76*	-70	-52	-2	-232	.
CS(=O)(=O)c1nc(-c2ccco2)cc(C(F)(F)F)n1	-76	-8	100*	29	-66	.	100*	2
COc1ccc(Br)cc1C(C[N+](=O)[O-])c1c(N)n(C)c(=O)n(C)c1=O (centres undefined)	23	-38	50*	5	19	7	9	.
SMILES	aSyn UTR inh	KLF5 inhibitor	Mdm2 MdmX PPI	Jurkat NFkB inh	697 NFkB inh	Gli-Sufu block	Mdm2 MdmX conf	FLuc counter
CCN(CC)CCN(C(=O)CCS(=O)(=O)c1ccccc1)c1nc2c(C)cc(C)cc2s1	-5	-19	51*	1	12	14	37	87*
Cc1ccc(S(=O)(=O)c2ccc(C)cc2)cc1	-5	-14	20	11	-2	7	.	.
COc1ccc(C(CCNC(C)c2ccccc2)C(C)C)cc1 (centres undefined)	25	-10	55*	4	8	-22	30	.
COc1ccc(C2=Nn3c(nnc3-c3ccccc3)SC2)cc1OC	?	-26	33	18	-5	-3	.	.
COc1ccc(N=CC2=C(Nc3ccc(OC)cc3)c3c(C)nn(-c4ccccn4)c3CC2)cc1	.	-11	90*	21	-39	.	72*	22
O=P(c1ccccc1)(c1ccccc1)c1nc(-c2ccccc2)oc1NCc1ccccc1	8	-41	60*	4	18	-2	5	.
CCOc1ccc(NC(=O)CN(C)C(=O)c2sc3ccccc3c2Cl)cc1OCC	5	.	8	-7	17	2	.	.
Cc1oc(C(C)(C)C)c(CN2CCOCC2)c1C(=O)O	17	0	13	0	18	3	.	.
Cc1cc(-c2nnc3n2N=C(c2ccc(-c4ccccc4)cc2)CS3)n[nH]1	-18	-15	70*	3	9	15	12	.
CC(CCc1ccccc1)NCc1cccc2ccccc12 (centres undefined)	10	-24	-26	-3	-2	17	.	.
CCn1c(=O)n(CC)c2cc(N3CCCC3)c(NC(=O)c3ccc(OC)c(Br)c3)cc21	16	-10	27	1	-1	7	.	.
Cc1cccc(C)c1N1CCN(C(=O)Cn2cncn2)CC1	-10	-2	10	0	1	2	.	.
CCCCN(C)S(=O)(=O)c1ccc(C(=O)Nc2nnc(CSC)o2)cc1	12	32	51*	-8	22	1	27	.
